Data reported in PubChem BioAssay (Tox21).
Inconclusive results are not listed. Entries that show only a call come without a potency. Calls of active or inactive are those of the source. Calls follow the shape of the dose curve; as a rule, active = well fitted cell-killing curve with a large enough effect in the repeat runs; inconclusive = weak or mixed curves, or effect the other way; inactive = flat fitted curve, though single readings scatter.

Experiment: cAMP Responsive Elements (CRE) small molecule antagonists, cell-based qHTS assay: qHTS cell viability counter screen (AID 2060913); also: nearly all actives have a fitted effect of over 40% in size
Conditions: CRE-bla HEK293T viability, CellTiter-Glo luminescence, 5 h; series mostly up to 92.4 µM
Text: U.S. Tox21 Program National Center for Advancing Translational Sciences [NCATS] Division of Preclinical Innovation [DPI] U.S. Environmental Protection Agency [EPA] National Institutes of Environmental Health Sciences [NIEHS] National Toxicology Program [NTP] U.S. Food and Drug Administration [FDA] Tox21 Assay Overview: CREB (cyclic-AMP Responsive Element Binding Protein) is a cellular transcription factor. It binds to certain DNA sequences called cAMP Responsive Elements (CRE) and regulates the transcription of the genes. […] This cell line can be used to find agonists/antagonists of the cyclic AMP signaling pathway. The activation of the report gene under culture conditions can be detected by fluorescence intensity. This cell line has been used to screen the Tox21 10K compound library to identify agonists that induce oxidative stress. The cytotoxicity of the Tox21 compound library against the CRE-bla cell line was tested in parallel by measuring the cell viability using CellTiter-Glo assay (Promega, Madison, WI) in the same wells.
Tox21 Assay Protocol Summary: CRE-bla Hek 293T cells were suspended in assay medium (DMEM containing 10% dialyzed FBS, 0.1 mM NEAA, 1 mM sodium pyruvate and 25 mM HEPES) and dispensed at 2,000 cells/4 uL /well into 1536-well black wall/clear bottom plates using a Multidrop Combi (ThermoFisher Scientific, Waltham, MA) dispenser. After the assay plates were incubated at 37 C/5% CO2 for 18 hrs, 23 nL of compounds dissolved in DMSO, positive controls or DMSO only was transferred to the assay plate by a pintool workstation (Kalypsys, San Diego, CA), followed by addition of 1 uL of 1.25uM NKH477 (0.25 uM as final concentration) in assay medium using a Flying Reagent Dispenser (Aurora Discovery, San Diego, CA). The plates were incubated at 37 C and 5% CO2 for 3 hrs. Then 1 uL of LiveBLAzer B/G FRET substrate (Invitrogen, Carlsbad, CA) was added to each well using Bioraptr Flying Reagent Dispenser (FRD, Aurora Discovery, San Diego, CA). The plates were incubated at room temperature for 2 h, then fluorescence intensities were measured using an Envision plate reader (PerkinElmer, Shelton, CT) at Excitation 405nm, Emission 460nm and 530nm. The % activity was determined from the ratio of 460nm/530nm. For cell viability readout that measures cytotoxicity, 4 uL /well of CellTiter-Glo reagent was added into the assay plates using Bioraptr FRD. After 30 min incubation at room temperature, the luminescence intensity in the assay plates was measured using a ViewLux (PerkinElmer, Shelton, CT) plate reader.
Potency is read from the fitted curve at half-maximal effect.

Row | Structure (SMILES) | Potency
1 | CON(C)C(=O)Nc1ccc(Br)c(Cl)c1 | inactive
2 | C[C@]12CC[C@@H]3c4ccc(OC(=O)N(CCCl)CCCl)cc4CC[C@H]3[C@@H]1CC[C@@H]2O | inactive
3 | OC[C@@H](O)[C@H]1O[C@@H]2O[C@H](C(Cl)(Cl)Cl)O[C@@H]2[C@H]1O | inactive
4 | COc1cccc(C(=O)CCN[C@@H](C)[C@H](O)c2ccccc2)c1 | inactive
5 | Cc1cnc(C2=NC(C)(C(C)C)C(=O)N2)c(C(=O)O)c1 (stereo not given) | inactive
6 | ClCc1ccccn1 | inactive
7 | C[C@]12Cc3cn[nH]c3C[C@@H]1CC[C@@H]1[C@@H]2CC[C@@]2(C)[C@H]1CC[C@]2(C)O | inactive
8 | CCC(C)(C)c1ccc(O)cc1 | inactive
9 | Cc1ccc2c(c1N)C(=O)c1ccccc1C2=O | inactive
10 | O=NN1CCCCCCC1 | inactive
11 | C[C@@H](N)[C@@H](O)c1ccccc1 | inactive
12 | CNC(=O)O/N=C/C(C)(C)S(C)=O (stereo not given) | inactive
13 | COC[C@@H](NC(C)=O)C(=O)NCc1ccccc1 | inactive
14 | CCOP(=S)(OCC)SCS(=O)(=O)CC | inactive
15 | Cc1ccc(OP(=O)(Oc2ccccc2)Oc2ccccc2)cc1 | inactive
16 | Oc1ccccc1Cl | inactive
17 | Nc1ccncc1 | inactive
18 | CC[N+]1(C)CCCC(OC(=O)C(O)(c2ccccc2)c2ccccc2)C1 (stereo not given) | inactive
19 | C#CCN(C)[C@H](C)Cc1ccccc1 | inactive
20 | Cc1nnc(-c2ccccc2)c(=O)n1N | inactive

Row | Structure (SMILES) | Potency
21 | CC(c1ccc(O)cc1)(c1ccc(O)cc1)c1ccc(O)cc1 | inactive
22 | O=C(Nc1ccc(Br)cc1)c1cc(Br)cc(Br)c1O | inactive
23 | C[C@@H]1O[C@@H](O[C@H]2C[C@@H](O)[C@]3(CO)[C@H]4[C@H](O)C[C@]5(C)[C@@H](C6=CC(=O)OC6)CC[C@]5(O)[C@@H]4CC[C@]3(O)C2)[C@H](O)[C@H](O)[C@H]1O | 0.073 µM (active)
24 | CC(C)CBr | inactive
25 | CC1=NNC(=O)N(/N=C/c2cccnc2)C1 | inactive
26 | CCN(CC)C(=O)SCc1ccc(Cl)cc1 | inactive
27 | CCC(OC(C)=O)C(CC(C)NC)(c1ccccc1)c1ccccc1 (stereo not given) | inactive
28 | Cc1cnc[nH]1 | inactive
29 | COP(=S)(OC)Oc1ccc(S(N)(=O)=O)cc1 | inactive
30 | CS/C(C)=N/OC(=O)N(C)SN(C)C(=O)O/N=C(\C)SC | inactive
31 | C=CCOC(=O)c1ccccc1N | inactive
32 | Cc1cccc(N)c1 | inactive
33 | CCOC(=O)C1(c2ccccc2)CCN(CCc2ccc(N)cc2)CC1 | inactive
34 | CCCN1CCC[C@@H]2Cc3[nH]ncc3C[C@H]21 | inactive
35 | Nc1ccc(Oc2ccc(N)cc2)cc1 | inactive
36 | CN(C)C(=O)Nc1ccc(Cl)cc1 | inactive
37 | ClCCN1CCCC1 | inactive
38 | CN=C=S | inactive
39 | CCN(CC)C(=S)[S-].CCN(CC)C(=S)[S-].[Zn+2] | 6.8 µM (active)
40 | CN1C[C@@H](NS(=O)(=O)N(C)C)C[C@@H]2c3cccc4c3c(cn4C)C[C@H]21 | inactive
